# Shown are actives, neighbours in structure and some others; about 4.3% of the full set was active somewhere.
# NR3A LBD binder = modulates the human NR3A ligand-binding domain; NR3A LBD differential scanning fluorimetry, Tm shift; 0% = protein alone, 100% = glycine-bound protein; actives 2.5% (n = 340,000); Tm shift relative to glycine control, % at 25 µM;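 active means melting temperature shift of at least 10% of the positive control shift, at one fixed dose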
# FAS TE block = inhibitors of human fatty acid synthase thioesterase domain; recombinant FAS-TE, OMFH fluorogenic substrate, fluorescence endpoint; actives 0.67% (n = 360,000); inhibition, % at 15 µM;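 active means compounds whose normalised, plate-corrected inhibition of enzyme fluorescence in the single-dose primary screen is 50% or more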
# rCAG binder = molecules binding r(CAG) RNA repeats; inhibition, % at 3 µM; actives 1.3% (n = 370,000); r(CAG) RNA repeat, TO-PRO-1 dye displacement fluorescence; AID 651821;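 active means inhibition above the plate cutoff, the mean of all test compounds on that plate plus 3 SD, cut at about 35% in these data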;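 further: higher means more dye released from RNA so lower well fluorescence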
# NadD block = inhibitors of Staphylococcus aureus NadD | purified NadD enzyme, colorimetric absorbance read-out | inhibition, % at 20 µM | actives 0.78% (n = 360,000) | AID 602399; in the data active means inhibition above about 26%
# NadD inh conf = confirmation of Staphylococcus aureus NadD inhibitors. AID 624309. actives 13% (n = 2,000). inhibition, % at 20 µM. purified S. aureus NadD, colorimetric enzyme assay. shares compounds with NadD block; in the data active means inhibition mostly above about 42%, no sharp cut-off; inactive means mostly below about 42%
# Numbers stand for hits; 0 = inactive; - = not tested or not shown.
SMILES,NR3A LBD binder,FAS TE block,rCAG binder,NadD block,NadD inh conf
O=C(NCC(F)(F)F)c1ccc(S(=O)(=O)Nc2ccccc2N2CCCC2)cc1,0,0,0,40,0
CCc1ccc2nc(NC(=O)C3CCN(c4ncnc5sc(C)c(C)c45)CC3)sc2c1,0,0,0,33.4,0
CCOC(=O)CNC(=O)c1sc(NC(=O)/C=C/c2ccccc2)nc1C,0,0,0,0,-
CCOC(=O)N1CCN(C(=O)c2cc(-c3ccc(OCC)cc3)nc3ccccc23)CC1,0,0,0,0,-
CCOC(=O)N1CCN(C(=O)C[C@H]2C[C@@]3(C(=O)OC)C(=C[C@H](C(C)(C)C)O[C@@H]3C)N(Cc3ccc4c(c3)OCO4)C2=O)CC1,-,-,0,-,-
CCOC(=O)CC[C@@]1(C(=O)OCC)C[C@@H](CC(=O)NCCc2ccccc2OC)C(=O)N2CCCC=C21,-,-,0,-,-
CC(C)NC(=O)N[C@@H]1C[C@@H]2O[C@H](CO)CC[C@@H]2O[C@@H]1CCc1ccc(-c2ccccc2F)cc1,-,-,0,-,-
CC(C)(O)c1ccccc1CC[C@@H](SCC1(CC(=O)O)CC1)c1cccc(/C=C/c2ccc3ccc(Cl)cc3n2)c1,0,0,-,51,56
CC(C)CNc1ccc2c(c1)OC[C@H](C)NS2(=O)=O,-,-,0,-,-
COc1cc(NS(=O)(=O)c2ccc(NC(=S)NC(=O)c3sc4cc(F)ccc4c3Cl)cc2)nc(OC)n1,17,0,0,35,0
Cc1noc(C)c1NC(=O)N(C)C[C@@H]1Oc2c(NC(=O)c3ccncc3)cccc2C(=O)N([C@H](C)CO)C[C@@H]1C,0,0,0,36,57
C[C@H]1CCC[C@@H](O)CC(=O)c2c(O)cc(O)cc2CC(=O)O1,-,-,0,-,-
Cc1ccc(NC(=O)Nc2nc3ccccc3s2)cc1NC(=O)Nc1nc2ccccc2s1,27.9,0,0,27.9,0
COc1ccc2c(c1)CN1C(=O)N(CCc3ccccc3)S(=O)(=O)CC21 (stereo unspecified),-,-,0,-,-
CC(C)Cn1c(-c2csc3ccccc23)n[nH]c1=S,0,0,0,34,0
Cc1ccc(-c2csc(Cc3nc(-c4ccc5c(c4)CCC(=O)N5)cs3)n2)cc1,0,0,0,33,0
Cc1ccc(S(=O)(=O)c2cc3c(=O)n4ccccc4nc3n(Cc3ccco3)c2=N)cc1,0,0,0,43,0
O=C(Nc1nc(-c2ccccc2)cs1)c1ccc2c(c1)S(=O)(=O)c1ccccc1C2=O,0,0,0,35.3,0
C[C@H](O)[C@@H]1CN2CCc3c([nH]c4c(-c5ccccc5)cccc34)[C@@H]2C[C@@H]1N(C)C(=O)c1ccco1,-,-,0,-,-
Cc1ccc2nc(/C(C#N)=C\c3ccc(Oc4ccc(C(F)(F)F)cc4[N+](=O)[O-])cc3)[nH]c2c1,0,0,0,32.7,0
CCOC(=O)[C@]12CCCCC/C=C\1N(CCc1ccc(Cl)cc1)C(=O)[C@H]2CC(=O)NCCCN1CCCC1=O,-,-,0,-,-
O=c1[nH]c(C(Cl)Cl)nc2sc3c(c12)CCN(Cc1ccccc1)C3,15,0,0,32,59
C/C=C/c1ccc(OCC(=O)O)c(OC)c1,0,0,0,0,-
CC1=NN(c2ccc(Cl)cc2)C(=O)C1C(c1ccccc1O)c1c(C)[nH]n(-c2ccc(Cl)cc2)c1=O (stereo unspecified),255,0,-,31,52
Cc1ccc(NS(=O)(=O)c2cc(NC(=O)c3ccc4c(c3)NC(=O)CS4)ccc2Cl)c(C)c1,16,0,0,37,52
SMILES,NR3A LBD binder,FAS TE block,rCAG binder,NadD block,NadD inh conf
Cc1nc(N2CCN(c3ccccn3)CC2)c2c(C)c(C(=O)Nc3ccc(Br)cc3C)sc2n1,0,0,0,30,0
O=C/C(=C\Nc1ccc(Cl)cn1)c1nc2cc(Cl)ccc2o1,0,0,0,37.7,0
CCCNC(=O)Cn1c(=O)/c(=C\c2ccc(-c3cccc([N+](=O)[O-])c3)o2)s/c1=C\C(=O)C(C)(C)C,0,0,0,35,0
CSc1nsc(/C=C/Nc2cccc(Cl)c2)c1C#N,0,0,0,32,0
Cc1noc(C)c1NC(=O)N(C)C[C@@H]1OCc2cn(nn2)CCCC(=O)N([C@@H](C)CO)C[C@H]1C,-,-,0,-,-
CCOC(=O)c1c2ccc(OCC(=O)N/N=C/c3ccc(C)cc3)cc2n2ccccc12,0,0,0,37.3,0
Cc1ccc(S(=O)(=O)Cn2nnnc2C(c2ccccc2)N2CCN(c3ncccn3)CC2)cc1 (stereo unspecified),0,0,0,0,-
COC(=O)[C@@]12CCCCC3=C1N(CCC3)C(=O)[C@H]2CC(=O)N1CCCC1,-,-,0,-,-
Cc1ccc(Nc2nc(-c3sc(C)nc3C)cs2)cc1,0,0,0,0,-
Cc1ccc(NC(=O)c2sc3nc4c(c(-c5ccco5)c3c2N)CCC4)cc1,0,0,0,30.9,0
O=C(Nc1nc2c(s1)CN(Cc1ccccc1)CC2)c1cccc(S(=O)(=O)N2CCc3ccccc32)c1,0,0,0,34,0
O=C(c1ccccc1)N1CCN(c2cc(Cl)nc3cc(-c4cccc(Cl)c4)nn23)CC1,-,0,0,0,-
COc1ccc(-c2cc(-c3nnc(SCC(=O)Nc4ccc(-c5nc6ccc(C)cc6s5)cc4)n3N)[nH]n2)cc1,-,-,0,-,-
Cc1cc(C(=O)Nc2ccc(S(=O)(=O)N3CCCC3)cc2)cs1,0,0,0,0,-
O=C(c1ccc(SCc2ccco2)c([N+](=O)[O-])c1)N1CCOCC1,0,0,0,0,-
Cc1ccc2cc(C#N)c(N3CCCC3)nc2c1C,0,0,0,34.1,0
CCOC(=O)C1=C(CSc2nc(-c3ccccc3)ccc2C#N)OC(N)=C(C#N)C1c1cccnc1 (stereo unspecified),0,0,0,40,0
O=C(COC(=O)c1cc(Br)ccc1O)Nc1ccc2c(c1)OCCO2,0,0,0,0,-
O=C(C[C@H]1C[C@H](C(=O)N2CCCCC2)[C@@]2(CCc3ccccc3)c3[nH]c4cc(-c5ccco5)ccc4c3CCN2C1=O)NCc1cccc(C(F)(F)F)c1,0,0,0,54,0
COc1cc(/C=C2/SC(=S)N(C)C2=O)ccc1OC(=O)c1ccco1,0,0,0,0,-
CC1CN(C(=O)c2cccc(S(=O)(=O)Nc3ccccc3Cl)c2)CC(C)O1 (stereo unspecified),0,0,0,0,-
Clc1ccc(C2[C@H]3CN(CC4CCCCC4)[C@H](c4ccccc4)C34CC2(c2ccccc2)C4)cn1 (stereo partly specified),0,0,0,0,-
O=C(NCCc1c[nH]c2ccccc12)C1CCC(Cn2c(=S)[nH]c3ccccc3c2=O)CC1 (stereo unspecified),0,0,0,33,0
COc1cc(C)ccc1NC(=O)Cc1csc(NC(=O)Nc2ccccc2OC)n1,0,0,0,0,-
Cc1ccc(Cn2cc(COC(=O)NCC(C)C)nn2)cc1,-,-,0,-,-
O=C(CNS(=O)(=O)c1cccc2ccccc12)N1CCN(c2ncccn2)CC1,-,-,0,-,-

# Screening data deposited in PubChem BioAssay by several laboratories.
